Assay outcomes as filed in PubChem.
A selection: hits, their analogues and other compounds. The true share with any hit is near 3.5%.
Pf apPOL block = Pf-apPOL inhibitors, biochemical, fluorescence. 0.25% of 210,000 active. Plasmodium falciparum apicoplast DNA polymerase (apPOL). Recombinant Pf-apPOL, molecular beacon fluorescence, 1.5 h. AID 1794808, 2022. inhibition, % at 10 µM
mHTT CaM bind = mutant huntingtin-calmodulin interaction inhibitors – biochemical, AlphaScreen, primary screen. P42858. AlphaScreen His-mHTT/GST-CaM binding, luminescence. inhibition, % at 15 µM. 3.6% of 190,000 active. AID 1671202, 2021;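 also: 0% = both proteins with DMSO and 100% = one protein alone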
* = called active by the depositor; . = not tested or not shown. Rule as the data show it: active = inhibition above about 50%; inactive = the rest.

SMILES | Pf apPOL block | mHTT CaM bind
COc1ccc(OC)c(/C=C/c2ccc3cccc(O)c3n2)c1 | 2.3 | 36.0
CCn1c(/C=C/c2ccccc2Cl)nc2ccccc2c1=O | -7.7 | -1.2
C=C(C)Cn1c(C(=O)NCC2CCCO2)cc2sc(C)cc21 (stereo not given) | -13.4 | 8.3
Cc1cccc(C(=O)Nc2c3c(nn2-c2cccc(C)c2C)CS(=O)(=O)C3)c1 | -6.8 | 4.0
Cc1nnc2n1N=C(c1ccc([N+](=O)[O-])cc1)CS2 | -4.5 | -1.0
CCc1nn2c(C)c(C)c(C)nc2c1C | -8.9 | 1.6
NC(COc1ccc(Cl)cc1Cl)=NOC(=O)Nc1ccc(Cl)cc1 | -4.8 | .
O=C(Nc1ccc(F)c(Cl)c1)N1CCn2cccc2C1Cc1ccccc1 (stereo not given) | 1.9 | 100.0*
COc1cc(/C=C2/SC(=N)NC2=O)ccc1OCc1ccc(C)cc1 | 2.6 | 59.0*
COCc1noc(C2CCCCN2C(=O)c2ccc(F)c(Cl)c2)n1 (stereo not given) | -3.5 | -6.9
CCCCC1=C(O)c2ccccc2C(=O)C1=O | -0.8 | -1.5
CN(C)S(=O)(=O)c1ccc(C(=O)NC(C)(C)CO)o1 | -2.7 | 100.1*
CC(=O)C1=C(C)NC(SCC(=O)c2ccccc2)=C(C#N)C1c1ccccc1Cl (stereo not given) | -2.7 | -57.2
COc1ccc2c(C)nc(Nc3ncc(O)[nH]3)nc2c1 | -3.8 | -3.5
O=C(Nc1ccc(Cl)c(Cl)c1)c1cc(S(=O)(=O)NCc2ccco2)ccc1F | -4.0 | 100.0*
COc1ccc(NC(=O)CN(c2ccc(Cl)cc2)S(=O)(=O)c2ccccc2)cc1OC | -6.5 | 76.4*
Cc1ccc(CNC(=O)N2CCC3(CC2)NC(=O)c2ccc(Cl)cc2N3C)cc1 | -9.6 | 5.5
Cc1cc(C)c(S(=O)(=O)Nc2ccccc2Cl)c(C)c1 | 1.4 | -30.1
O=C1CSC2(C(=O)Nc3ccc(Br)cc32)N1c1cccc([N+](=O)[O-])c1 (stereo not given) | -11.5 | 17.0
CC(=O)NC1=NN(C(C)=O)C2(S1)C(=O)N(C(C)=O)c1ccc(Br)cc12 (stereo not given) | 1.8 | 52.0*
COc1ccc(C2CC(c3cccc(C)c3)=NN2C(=O)CN2CCCCC2)cc1 (stereo not given) | -2.3 | 41.4
Cc1cccc(CNC(=O)c2nn(C)c3c2CN(C(=O)C2CCC2)CC3)c1 | -9.6 | 36.8
O=C(Cc1ccsc1)N1CCC(c2nncn2-c2ccccc2)CC1 | -4.7 | 10.3
O=C(Nc1cccc(-c2nc3ccccc3o2)c1)c1ccc(F)cc1F | 0.3 | -18.9
COc1ccc(Br)cc1C1C(C#N)=C(N)OC2=C1C(=O)CC(C)(C)C2 (stereo not given) | -2.5 | 7.5
SMILES | Pf apPOL block | mHTT CaM bind
N#CC1=C(N)C(C#N)(C#N)C(c2cccc([N+](=O)[O-])c2)C2CCCC=C12 (stereo not given) | 6.9 | 53.0*
COc1cc(C=C[N+](=O)[O-])c2c(c1)CCCO2 | 2.6 | 4.2
CC(C)NC(=S)N=C(N)Nc1ccc(Cl)c(Cl)c1 | 0.6 | .
Cc1ccccc1NS(=O)(=O)c1cccs1 | 1.6 | 0.3
Cc1ccc(-c2nc(C(=O)Nc3ccc(F)cc3)cs2)n1C | 1.6 | 58.1*
Cc1ccc(S(=O)(=O)N(C)C(=O)NC(=O)NC(C)(C)C)cc1 | 0.1 | 5.0
COc1ccc2c(c1)C=C(C(=O)NC1CCCC1)C=CO2 | 3.0 | 0.9
CCN(CC)CCNC(=O)C1CCCN(c2ncc(-c3ccc(F)cc3)cn2)C1 (stereo not given) | -2.6 | 1.7
Clc1ccccc1CN1CCc2nc(Nc3ccc4c(c3)OCCO4)ncc2C1 | 4.1 | 78.0*
COCC(=O)N1CCC(c2nncn2-c2ccccc2)CC1 | 1.3 | -3.8
COc1cccc2c1NC(c1ccc(F)cc1)C1CC=CC21 (stereo not given) | -2.0 | 79.0*
CCOc1ccccc1C(=O)Nc1c2c(nn1-c1ccc(OC)cc1)CS(=O)C2 (stereo not given) | -4.1 | 1.0
Cc1c(C(=O)Nc2ccccn2)sc2nc(-c3ccccc3)cn12 | -24.1 | 7.8
N#Cc1c(-c2ccc(Nc3ccccc3)cc2)nn(-c2ccccc2)c1N | 1.6 | 52.8*
Clc1ccccc1N1CCN(C/C=C/c2ccccc2)CC1 | -2.0 | 62.4*
CSc1ccc(CNC(=O)c2nnn(-c3ccccc3F)c2-c2cccnc2)cc1 | -3.8 | 2.1
COc1ccc(Nc2ncnc(Nc3ccc(OC)cc3)c2[N+](=O)[O-])cc1 | -7.7 | 1.0
CC1(C)CC(=O)C2=C(C1)N=C1c3ccccc3C(=O)C1C2c1ccc(F)cc1 (stereo not given) | -1.5 | 62.0*
